# Reference: the supplement of paper PMC6555819
# Key:
# Assay in all cases: PBM binding z-score (relative to random genomic background probes); higher = stronger binding; sequences stand for … in GC…GCGATTGACAGCGTAGAATGAAGG
# [1] = system: PPARg:RXRa DBDmut IVT, anti-RXR (DBD mutation: RXRa K156A/R161A, NR concentration 270 nM, RXRa partner concentration 90 nM)
# In short: (§1)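 Binding z-scores were set against random background probes. The data came from custom Agilent 4×180K protein-binding microarrays carrying double-stranded probes with 34-nt variable regions, incubated 1 h with ligand-free nuclear receptor dimers. Partner-specific antibodies detected binding, and scanned fluorescence was regression-normalized.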
# [2] = system: PPARg:RXRa IVT, anti-PPARg (NR concentration 270 nM, RXRa partner concentration 90 nM)
# In short: as §1
# [3] = system: PPARg DBDmut:RXRa IVT, anti-PPARg (DBD mutation: PPARg1 K132A/R137A, NR concentration 270 nM, RXRa partner concentration 90 nM)
# In short: as §1
# [4] = system: PPARg DBDmut IVT, anti-PPARg (DBD mutation: PPARg1 K132A/R137A, NR concentration 270 nM)
# In short: as §1
# [5] = system: PPARg homodimer (NR concentration 180 nM)
# In short: as §1
# [6] = system: PXR:RXRa (NR concentration 270 nM, RXRa partner concentration 90 nM)
# In short: as §1
# [7] = system: PXR homodimer (NR concentration 270 nM)
# In short: as §1
# [8] = system: RARa:RXR (NR concentration 270 nM, RXRa partner concentration 90 nM)
# In short: as §1
# [9] = system: RARa homodimer (NR concentration 270 nM)
# In short: as §1
# [10] = system: RARb:RXRa (NR concentration 270 nM, RXRa partner concentration 90 nM)
# In short: as §1
Sequence,PBM binding z-score [1],PBM binding z-score [2],PBM binding z-score [3],PBM binding z-score [4],PBM binding z-score [5],PBM binding z-score [6],PBM binding z-score [7],PBM binding z-score [8],PBM binding z-score [9],PBM binding z-score [10]
CCGACTGGGGCAAAGGTTACCAGACTCAGTACGA,4.51,5.88,-0.692,-1.09,0.726,2.48,-0.264,3.64,-0.558,2.66
GGATCGAGGGCAAAGTTGATAGCATCTGTCGACG,3.8,4.54,0.527,1.19,1.75,1.34,0.172,1.65,-0.00886,2.61
CCTTACGGGTCACGAGGTTCTAGCACGACGAGCG,4.32,5.09,0.979,-0.156,2.86,4.06,-0.111,5.48,0.989,4.41
GCTATCAGTTGAAAGGGCAACCGAATGATTCTCG,0.18,0.3,-0.111,-0.549,0.562,0.584,-0.393,1.25,-0.381,2.07
CGAACTAGGTCATCCAGCACAGTGAATACATTGA,8.26,8.11,2.99,2.39,1.64,1.47,0.241,2.25,0.526,3.71
ATACCAAGGTGATCGTGAGATCGTTGATACTAAC,0.453,1.18,0.758,0.465,0.145,-0.151,-0.339,0.227,0.462,0.492
ACCGAAAGGTCGAGGTGAGTATAGAGAAAGGGAA,0.771,2.17,0.276,0.807,1.13,2.31,0.286,3,0.981,4.17
TCATATAGGCAAAGGTGAAAGTCGAACGATATGA,2.2,2.33,0.797,0.292,0.811,1.04,0.14,2.02,0.326,1.74
ACCATTAGTTGACTTAGGGCAACCGATACGACGC,0.771,0.653,0.856,-0.189,0.706,0.147,0.618,0.916,0.526,0.973
ACTAGTTGGCCAGCTGAGGTCACACACAATTCGG,0.715,1.85,0.578,0.0549,2.34,4.59,1.49,4.57,0.503,3.19
ATACCACGGTGATCGTGAGGTCGTTGATACTAAC,-0.0691,0.808,0.255,0.824,0.823,1.6,0.891,1.57,0.137,0.885
TAGCCTAGGGCATGGGCCAGTATACCACGCGAAC,-0.924,0.59,-0.344,-0.519,-0.284,-0.477,-0.557,0.0195,-0.519,1.33
AGTATGAGGTTATACGTAGATCAGGGAAGAAAGT,1.1,0.98,0.752,0.274,0.842,1.25,0.582,1.66,0.209,1.58
CGAACTTGGTCATCCAGGACAGTGAATACATTGA,1.09,1.08,0.648,0.367,-0.34,0.166,0.269,0.326,-0.093,1.23
TAGCCTAGGTCATGCGGGCCAGTATGGTGTCGGC,1.73,2.9,-0.0668,-0.181,0.816,1.42,-0.582,2.52,-0.311,3.65
TCTTATAGGTAAACAGGTGAAAGTCCGTAAGTTA,4.87,4.49,1.36,1.34,1.19,0.753,0.655,0.981,0.803,0.791
ACTATTAGATGACTTAGGGCAACCGATACGACGC,0.577,0.319,1.54,1.42,1.03,-0.0258,0.554,0.143,1.38,0.885
TACACAGGGTCAAAGGCCAGAGTACGAATGTCGA,1.53,4.08,0.992,0.428,1.44,4.11,0.543,5.47,0.487,4.53
CCTAGCAGGTCAATCTGGGTCACTCAAGGCTTGA,5.78,6.18,1.08,-0.626,2.33,5.31,0.0416,4.45,0.436,3.96
TCTTGTAGATCAAAAGTTAAGAAAGCCGAAGCCT,1.79,0.791,1.09,0.787,-0.327,0.243,-0.268,0.155,-0.386,-0.12
GAAGACAGGTGAAACGCAGGTAACTCAGGGTGGC,0.674,1.15,0.0757,-0.907,-0.0582,-0.0972,-0.579,0.542,-0.418,0.745
GCTATTAGTTGAAAGGGCAACCGGATGATTCTCG,0.432,0.892,0.0968,-0.308,1.33,0.775,0.0713,1.37,1.05,2.1
ACATGTAGGTTATCGGGTCATTCAGTTTGCGCAT,6.89,6.82,3.46,3.12,5.01,4.02,6.61,3.88,2.25,2.61
